High-throughput results from PubChem.
Most compounds without a hit are left out; they make up all but 7.1% or so of the library.
SW480 rereplic = inducers of DNA re-replication in SW480 colon cancer cells; Potency, µM (doses to about 46.1 µM), hits mostly activators; 340,000 tested, 1.8% active; AID 624297; SW480 DNA re-replication, Hoechst DNA content imaging, 48 h; further: nearly all actives have a fitted effect of over 55% in size
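Image-based DNA-content assay: after two days of treatment, nuclei were labelled with the DNA dye Hoechst and imaged, and hits were compounds raising the count of nuclei showing high fluorescence intensity.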
p53 reactivation = re-activators of mutant p53. H1299 p53-A138V BP100-luciferase reporter, luminescence, 24 h. Potency, µM (top dose mostly 92.2 µM), actives largely listed as activators. 320,000 tested, 0.063% active; further: nearly all actives have a fitted effect of over 45% in size
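p53-null H1299 cells stably carrying temperature-sensitive p53-A138V and a BP100-luciferase reporter were pinned with compounds (4-point, 1:5 series) and held 24 hrs at 37 deg C. Luminescence was read 10 min after detection reagent.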
ELG1 repair inh = inhibitors of ELG1-dependent DNA repair in HEK293T cells; HEK293T ELG1-luciferase reporter, luminescence, 16 h; DNA damage induced by 5-fluorouridine; 330,000 tested, 2.3% active; Potency, µM (highest dose often 46.1 µM), actives largely listed as inhibitors; further: nearly all actives have a fitted effect of over 55% in size
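DMSO vehicle served as the neutral condition. Each well held 2,000 cells given 5-fluorouridine plus compound; after 16 hr at 37 °C/5% CO2, ONE-Glo was added and luciferase measured 30 min later.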
MCF10A rereplic = DNA re-replication induction in MCF 10a cells. Potency, µM (top dose mostly 46.1 µM), usual class: activators. MCF 10A DNA re-replication, Hoechst nuclear intensity, 48 h. 350,000 tested, 2.9% active; further: nearly all actives have a fitted effect of over 50% in size
AT treatment = potential ataxia-telangiectasia treatments restoring KAP-1 phosphorylation | F2112 A-T fibroblasts, KAP-1 phosphorylation AlphaLISA; neocarzinostatin DNA damage 30 min before lysis | Potency, µM (series often up to 57.5 µM), usual class: activators | 320,000 tested, 0.19% active; further: nearly all actives have a fitted effect of over 45% in size
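hTERT-immortalized A-T patient fibroblasts (F2112), 500 cells/well in OPTI-MEM, 1% FBS, got compounds for 60 min, then NCS for 30 min at 37C. Lysates were then assayed for phospho-KAP-1 by AlphaLISA (anti-pKAP1 donor, anti-KAP1 acceptor beads), 6 hr at 25C.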
ELG1 genotox = induces genotoxicity in HEK293T cells with luciferase-tagged ELG1; HEK293T ELG1-luciferase reporter, luminescence, 16 h; Potency, µM (titrated, usually from 46 µM), usual class: activators; 330,000 tested, 1.3% active; further: nearly all actives have a fitted effect of over 60% in size
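Cells (2,000/well) expressing the ELG1-luciferase fusion are dosed by pin tool and kept 16 hr at 37 °C, 5% CO2. Signal comes from ONE-Glo luciferase reagent after 30 min at room temperature.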
ELG1 FLuc counter = luciferase inhibition in cell-free luciferin readout for ELG1 hits; shares compounds with ELG1 repair inh; cell-free firefly luciferase luminescence counter-screen, ViewLux; Potency, µM (series often up to 46.1 µM), actives largely listed as inhibitors; 350 tested, 3% active; AID 624247
ELG1-Luc inh = human ELG1 repair inhibition, luciferase-tagged ELG1 confirmation | shares compounds with ELG1 repair inh | HEK293T ELG1-luciferase levels, luminescence; cells co-treated with 5-fluorouridine | Potency, µM (series often up to 46.1 µM), actives largely listed as inhibitors | 670 tested, 68% active; further: nearly all actives have a fitted effect of over 55% in size
Target sequence (Q96QE3 whole entry, looked up): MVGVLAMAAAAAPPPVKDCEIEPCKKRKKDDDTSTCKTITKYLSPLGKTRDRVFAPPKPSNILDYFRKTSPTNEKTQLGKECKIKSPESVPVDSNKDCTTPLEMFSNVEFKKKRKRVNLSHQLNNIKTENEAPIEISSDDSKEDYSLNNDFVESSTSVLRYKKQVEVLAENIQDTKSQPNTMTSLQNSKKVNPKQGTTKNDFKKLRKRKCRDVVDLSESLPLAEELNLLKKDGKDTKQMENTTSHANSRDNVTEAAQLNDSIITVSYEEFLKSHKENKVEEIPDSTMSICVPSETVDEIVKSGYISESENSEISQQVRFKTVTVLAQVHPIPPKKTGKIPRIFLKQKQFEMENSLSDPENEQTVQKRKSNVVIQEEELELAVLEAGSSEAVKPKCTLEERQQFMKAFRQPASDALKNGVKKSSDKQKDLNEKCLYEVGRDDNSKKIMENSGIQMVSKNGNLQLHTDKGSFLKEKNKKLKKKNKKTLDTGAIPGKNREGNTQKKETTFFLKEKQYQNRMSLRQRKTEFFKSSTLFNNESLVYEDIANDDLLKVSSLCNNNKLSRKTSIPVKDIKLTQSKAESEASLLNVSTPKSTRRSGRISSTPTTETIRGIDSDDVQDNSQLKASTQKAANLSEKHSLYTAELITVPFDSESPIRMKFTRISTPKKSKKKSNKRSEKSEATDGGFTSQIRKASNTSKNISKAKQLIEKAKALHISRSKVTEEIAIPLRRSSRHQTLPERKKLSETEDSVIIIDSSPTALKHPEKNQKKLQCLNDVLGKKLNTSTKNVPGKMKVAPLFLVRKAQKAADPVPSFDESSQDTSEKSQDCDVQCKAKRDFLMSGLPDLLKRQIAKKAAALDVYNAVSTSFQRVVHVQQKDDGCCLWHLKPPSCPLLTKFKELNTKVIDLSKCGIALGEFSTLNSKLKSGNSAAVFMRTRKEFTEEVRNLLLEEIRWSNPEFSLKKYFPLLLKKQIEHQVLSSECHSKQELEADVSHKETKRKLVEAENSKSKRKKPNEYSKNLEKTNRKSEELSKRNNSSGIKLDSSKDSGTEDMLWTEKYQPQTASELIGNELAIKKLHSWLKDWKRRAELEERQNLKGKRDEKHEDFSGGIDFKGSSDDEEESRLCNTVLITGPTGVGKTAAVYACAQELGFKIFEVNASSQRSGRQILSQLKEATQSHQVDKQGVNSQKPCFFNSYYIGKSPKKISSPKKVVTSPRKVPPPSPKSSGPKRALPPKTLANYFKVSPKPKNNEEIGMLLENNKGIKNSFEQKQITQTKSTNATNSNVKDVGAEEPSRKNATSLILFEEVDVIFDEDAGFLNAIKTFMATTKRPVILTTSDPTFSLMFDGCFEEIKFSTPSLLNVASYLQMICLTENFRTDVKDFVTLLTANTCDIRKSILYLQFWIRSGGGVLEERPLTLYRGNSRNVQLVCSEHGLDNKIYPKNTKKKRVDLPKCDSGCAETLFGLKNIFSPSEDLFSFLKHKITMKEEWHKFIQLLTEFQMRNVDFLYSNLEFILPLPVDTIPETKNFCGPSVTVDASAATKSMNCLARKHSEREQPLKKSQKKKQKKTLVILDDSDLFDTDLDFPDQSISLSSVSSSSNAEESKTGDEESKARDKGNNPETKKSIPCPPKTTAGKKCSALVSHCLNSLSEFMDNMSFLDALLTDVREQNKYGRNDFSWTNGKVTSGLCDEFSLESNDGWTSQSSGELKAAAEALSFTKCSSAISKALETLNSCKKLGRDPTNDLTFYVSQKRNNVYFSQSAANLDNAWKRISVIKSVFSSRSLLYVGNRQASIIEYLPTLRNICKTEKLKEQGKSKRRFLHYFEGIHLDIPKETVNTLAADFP
ELG1 MMS Luc = confirmation of human ELG1 repair inhibitors, MMS stimulated; shares compounds with ELG1 repair inh; HEK293T luciferase-tagged ELG1 level, MMS stimulated; Potency, µM (top dose mostly 46.1 µM), most hits filed as inhibitors; 670 tested, 53% active; AID 624249; further: nearly all actives have a fitted effect of over 60% in size
ELG1 5-FU = confirmation of ELG1 repair inhibitors: viability with 5FU; shares compounds with ELG1 repair inh; cell viability with 5-FU, ELG1-dependent repair; Potency, µM (doses to about 46.1 µM), usual class: cytotoxic; 670 tested, under 10 active; AID 624250;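 further: ELG1-luc HEK293T cells cotreated with 5-fluorouridine at 10 µM final; viability measured 16 h after compound addition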
ELG1 MMS viab = confirmation of ELG1 repair inhibitors: viability with MMS. shares compounds with ELG1 repair inh. Cell viability with MMS, ELG1-dependent DNA repair. Potency, µM (doses to about 46.1 µM), most hits filed as cytotoxic. 670 tested, 33% active. AID 624251;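 further: ELG1-luc HEK293T cells co-treated with 10 µM MMS; viability read 16 h after compound addition; nearly all actives have a fitted effect of over 60% in size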
Cell viab unstim = affects unstimulated cell viability, ELG1 hit counter-screen. AID 624252. cell viability counter-screen, unstimulated, luminescence. 900 tested, 8% active. Potency, µM (titrated, usually from 45.9 µM), hits mostly cytotoxic. shares compounds with ELG1 repair inh;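 further: compound exposure lasted 16 hours before reading; nearly all actives have a fitted effect of over 55% in size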
FLuc enzyme = firefly luciferase inhibition counter-screen; shares compounds with ELG1 repair inh; purified firefly luciferase, luminescence counter-screen; Potency, µM (series often up to 57.5 µM), most hits filed as inhibitors; 350 tested, 10% active; AID 624253
Numbers stand for hits; [ ] = another dose, or the depositor's remark. The call rests on the fitted dose curve; in most records, active means well fitted curve in the direction sought with a large enough effect; inconclusive means small, poorly fitted or top-dose-only effect, or another doubt; inactive means no such curve, though single readings can be large; an effect the other way counts as inactive or inconclusive.

Results for COc1ccc(NC(=O)CNC(=O)c2nn(-c3ccc(OC)c(Cl)c3)c(=O)c3ccccc23)c(OC)c1 ?
SW480 rereplic: inactive; p53 reactivation: inactive; ELG1 repair inh: 5.8µM; MCF10A rereplic: inactive; AT treatment: inactive; ELG1 genotox: inactive; ELG1 FLuc counter: inactive; ELG1-Luc inh: 3.5µM; ELG1 MMS Luc: inactive; ELG1 5-FU: inactive; ELG1 MMS viab: inactive; Cell viab unstim: inconclusive; FLuc enzyme: inactive

How did CCSc1nnc(NC(=O)c2csc(C)c2)s1 do in these assays?
SW480 rereplic: inactive; p53 reactivation: inconclusive; ELG1 repair inh: inconclusive; MCF10A rereplic: inactive; AT treatment: inactive; ELG1 genotox: inconclusive; ELG1 FLuc counter: inactive; Cell viab unstim: inactive; FLuc enzyme: inconclusive

Results for CCCCn1c(SCC(=O)Nc2nnc(CC)s2)nc2c1c(=O)n(C)c(=O)n2C ?
SW480 rereplic: inactive; p53 reactivation: inactive; ELG1 repair inh: 2.51µM; MCF10A rereplic: inactive; AT treatment: inactive; ELG1 genotox: inactive; ELG1-Luc inh: inconclusive; ELG1 MMS Luc: inactive; ELG1 5-FU: inactive; ELG1 MMS viab: inconclusive; Cell viab unstim: inconclusive

How did CCSC(=Nc1ccccc1)N1CCOCC1 do in these assays?
SW480 rereplic: inactive; MCF10A rereplic: inactive

How did CC(=O)Oc1ccc(-c2nc(-c3ccccc3)no2)cc1 do in these assays?
Cell viab unstim: inconclusive

Results for COc1ccc(-c2cc(-c3ccc(C)cc3)nc(SCc3nnc(-c4ccccc4)o3)c2C#N)cc1OC ?
SW480 rereplic: inactive; p53 reactivation: inactive; ELG1 repair inh: 2.9µM; MCF10A rereplic: inconclusive; AT treatment: inactive; ELG1 genotox: inactive; ELG1 FLuc counter: inactive; ELG1-Luc inh: 3.2µM; ELG1 MMS Luc: inactive; ELG1 5-FU: inconclusive; ELG1 MMS viab: inactive; Cell viab unstim: inactive; FLuc enzyme: inactive

What do the screens show for `CC1CCCC(C)N1C(=O)COC(=O)CCC1CCCC1` (stereo not given)?
SW480 rereplic: inactive; p53 reactivation: inactive; ELG1 repair inh: inactive; MCF10A rereplic: inactive; AT treatment: inactive; ELG1 genotox: inactive

How did CC12CCC(=O)N1C(C(=O)NCc1ccccc1F)CS2 (stereo not given) do in these assays?
SW480 rereplic: inactive; p53 reactivation: inactive; ELG1 repair inh: inactive; MCF10A rereplic: inactive; AT treatment: inactive; ELG1 genotox: inactive

What do the screens show for `COc1ccc(-c2nnc3ccc(SCC(=O)Nc4nc5ccccc5s4)nn23)cc1OC`?
SW480 rereplic: inactive; p53 reactivation: inactive; ELG1 repair inh: 0.517µM; MCF10A rereplic: inactive; AT treatment: inactive; ELG1 genotox: inactive; ELG1 FLuc counter: inactive; ELG1-Luc inh: 0.629µM; ELG1 MMS Luc: inactive; ELG1 5-FU: inconclusive; ELG1 MMS viab: inactive; Cell viab unstim: inconclusive; FLuc enzyme: inconclusive

How did Cn1cccc1C(=O)NCCc1ccc(Cl)cc1 do in these assays?
SW480 rereplic: inactive; p53 reactivation: inactive; ELG1 repair inh: inconclusive; MCF10A rereplic: inactive; AT treatment: inactive; ELG1 genotox: inconclusive

How did CC(=O)Oc1ccc2c(C)c(CC(=O)N3CCN(C(=O)C4COc5ccccc5O4)CC3)c(=O)oc2c1C (stereo not given) do in these assays?
SW480 rereplic: inconclusive; p53 reactivation: inactive; ELG1 repair inh: inconclusive; MCF10A rereplic: inactive; AT treatment: inactive; ELG1 genotox: inactive; ELG1 FLuc counter: inactive; ELG1-Luc inh: 2.5µM; ELG1 MMS Luc: inconclusive; ELG1 5-FU: inconclusive; ELG1 MMS viab: inconclusive; Cell viab unstim: inconclusive; FLuc enzyme: inactive

Results for O=C(CSc1nc2ccccc2c(=O)n1-c1ccccc1)N/N=C/C=C/c1ccccc1[N+](=O)[O-] ?
SW480 rereplic: inactive; p53 reactivation: inactive; ELG1 repair inh: 2.9µM; MCF10A rereplic: 4.6µM; AT treatment: inactive; ELG1 genotox: inactive; ELG1 FLuc counter: inactive; ELG1-Luc inh: 10µM; ELG1 MMS Luc: inactive; ELG1 5-FU: inconclusive; ELG1 MMS viab: inconclusive; Cell viab unstim: inactive; FLuc enzyme: inactive

Results for CCOCCCn1c(=NC(=O)c2cccnc2)c(C(=O)OCC)cc2c(=O)n3ccccc3nc21 ?
SW480 rereplic: inconclusive; p53 reactivation: inactive; ELG1 repair inh: inconclusive; MCF10A rereplic: inconclusive; AT treatment: inactive; ELG1 genotox: inactive

What do the screens show for `O=C(Nc1ccc(F)cc1)N(CCCN1CCOCC1)Cc1cc2cc3c(cc2[nH]c1=O)OCO3`?
SW480 rereplic: inactive; p53 reactivation: inactive; ELG1 repair inh: inactive; MCF10A rereplic: inactive; AT treatment: inactive; ELG1 genotox: inactive; ELG1 FLuc counter: inactive; ELG1-Luc inh: inconclusive; ELG1 MMS Luc: inactive; ELG1 5-FU: inactive; ELG1 MMS viab: inactive; Cell viab unstim: inconclusive; FLuc enzyme: inactive

How did CCc1ccc(NC(=O)CNC(=O)c2nn(-c3ccc(OC)cc3)c(=O)c3ccccc23)cc1 do in these assays?
SW480 rereplic: inactive; p53 reactivation: inactive; ELG1 repair inh: inactive; MCF10A rereplic: inconclusive; AT treatment: inactive; ELG1 genotox: inactive; ELG1 FLuc counter: inactive; ELG1-Luc inh: 14µM; ELG1 MMS Luc: inactive; ELG1 5-FU: inconclusive; ELG1 MMS viab: inactive; Cell viab unstim: inconclusive; FLuc enzyme: inactive
